Antigen binding call data for 96 variants are collected here from the emibetuzumab library of Makowski et al. (2022).

The labels stand for the following.
B1: VH:VL chains; a variant is named by its letters at X, in order (parent)
chain 1: QVQLVQSGAEVKKPGASVKVSCKASGYTFTDYXMHWVRQAPGQGLEWMGXVNPNXXXTTYNQKFEGRVTMTTDTSTSTAYMELRSLRSDDTAVYYCARXNXLDXWGQGTTVTVSS
chain 2: DIQMTQSPSSLSASVGDRVTITCSVSSSVSSIYLHWYQQKPGKAPKLLIYSTSNLASGVPSRFSGSGSGTDFTLTISSLQPEDFATYYCQVYSGYPLTFGGGTKVEIK

This is one part of the list. The hit rate among all sequences tested is not known here.

In this assay the parent is B1. Description: yeast display scFab, FACS + sequencing. The settings on record: with MET. In a few lines: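 A heavy-chain CDR mutant scFab library on yeast was enriched magnetically with HGFR-Fc-coated Protein A beads for two rounds and then by FACS after labelling with 1 nM HGFR-Fc and anti-Myc in PBSB with 1% milk for 3 h at room temperature, gating the top 50% antigen-positive cells. Antigen binding was judged positive if a sequence turned up in both antigen-positive deep-sequencing samples and negative if it turned up only in the input.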
On to VTGEDDWY, for which the antigen binding call is given as “no binding”.
The entry for DTKAADVA is “no binding”; for SEARSDGY it is “no binding”; for YKGRGYAD it is “no binding”.
In the case of YGGRGDAD, the antigen binding call is given as “no binding”.
In the case of YKGRGYGD, the antigen binding call is “binds”.
With YKGRGDGD, the antigen binding call is recorded as “binds”.
The entry for YKGKGFGD is “no binding”; for YKGRGFGD it is “binds”; for YKGADFGD it is “no binding”.
As for SAGRGYGD, the entry is “no binding”; as for YKGRGDAD, “binds”.
The entry for YAGRGDAD is “no binding”; for YEGGGDVA it is “no binding”; for VGAEGVWS chain 1 G66S it is “no binding”.
On to VEGGGDVD, for which the antigen binding call is on record as “no binding”.
As for VAGAGDSV, the entry is “no binding”; as for YAGRGDLV, “no binding”.
As for YAGRGDVD, the entry is “no binding”; as for YAGRGDLD, “binds”.
For VKTGGDGD, the antigen binding call is listed as “no binding”.
As for YKGRGVGD, the entry is “binds”.
For YAGRGVGD, the antigen binding call was “no binding”.
As for YKGKGDGD, the entry is “binds”.
As for VEEEDYSS, the entry is “no binding”; as for FRKGGAAA, “binds”.
Turning to FAAKTAAA, the antigen binding call was “no binding”.
The entry for FRAGGAAA is “binds”; for FRARSAAA it is “binds”.
As for YRGGSAGA, the entry is “binds”; as for DRGRDAGA, “no binding”; as for YRGRSAGA, “binds”.
As for VKGRGSWY, the entry is “binds”; as for VKGRGFWY, “no binding”; as for VKGRGAWY, “binds”.
For VKGRADWY, the antigen binding call is “no binding”.
The entry for VKTGGAWY is “no binding”.
The entry for VAAAGAAV is “no binding”; for YKTRGSLD it is “binds”; for YKTRSSAD it is “binds”.
The entry for DKEGGSAD is “no binding”.
With DKTGDSAD, the antigen binding call is “binds”.
The entry for DKKEDSAD is “no binding”; for YKTRGSAD it is “binds”.
The entry for VKKESDSY is “no binding”; for YAREDDGA it is “no binding”; for YRRGTSVD it is “binds”.
Consider ARRGGSVD, for which the antigen binding call was “no binding”.
The entry for YRRGGSVD is “binds”.
The entry for DATGGDWA is “no binding”.
The entry for YARRGDGA is “no binding”; for ARRRGSGA it is “no binding”.
YRRRGSGA: the antigen binding call was “binds”.
With YRRRGVGA, the antigen binding call is reported as “binds”.
As for YRRRGAGA, the entry is “binds”; as for YRRRGFGA, “binds”; as for YARADDSA, “no binding”.
As to DTTGSSGV, the antigen binding call is recorded as “no binding”.
Turning to VEAGDDAA, the antigen binding call is “no binding”.
The entry for VKGRADLV is “no binding”; for VKGKDVGY it is “no binding”.
The entry for VEGRGDGY is “no binding”; for VKGRGAGY it is “binds”; for YKGRGVGY it is “binds”.
YTGTSDWY: the antigen binding call is on record as “no binding”.
As for YKGRGDGY, the entry is “binds”.
As for DAGRGDGY, the antigen binding call was “no binding”.
The entry for VKGRGVGY is “no binding”.
The entry for YKGRGDWY is “binds”; for DEGRGDWY it is “no binding”; for DKEGGDAS it is “no binding”.
As for DKEGGDVA, the entry is “no binding”; as for DTAEDFGV, “no binding”.
For YKGRGAGY, the antigen binding call is on record as “binds”.
On to VGGTSDVF, for which the antigen binding call is “no binding”.
The entry for DGGKNDGS is “no binding”; for DTKRTAGD it is “no binding”; for YRRRGYGD it is “binds”.
The entry for YRRRGVGS is “binds”; for YRRRGAGD it is “binds”.
On to YRREGAGD, for which the antigen binding call is given as “binds”.
The entry for VTGEDDVA is “no binding”.
In the case of DEGGTDVD, the antigen binding call is “no binding”.
For DRGGDDLV, the antigen binding call is “no binding”.
The entry for DARGGDVY is “no binding”; for YRRRGVGD it is “binds”.
In the case of YRRRGDGD, the antigen binding call is “binds”.
For SEARSDVF, the antigen binding call was “no binding”.
For the variant DARGGDWV, the antigen binding call was “no binding”.
As for YAGGDSGV, the entry is “no binding”; as for YTRGAAGV, “no binding”.
The entry for YRRGASGV is “binds”; for DRRGDDGV it is “no binding”; for YRRGDSGV it is “binds”.
As for ARRGAAGV, the entry is “no binding”; as for DARADSLV, “no binding”.
